Screening data deposited in PubChem BioAssay by National Center for Advancing Translational Sciences (NCATS).
An excerpt weighted towards active compounds, which were near 3% of everything screened.
D3 antag – antagonists of human D3 dopamine receptor. D3R cells, DiscoveRx beta-arrestin luminescence, antagonist mode; hits give low values. max response, negative = inhibition, %. 360,000 tested, 2.5% active. AID 652054. P35462; in the data active means max response below about -50%; inconclusive means no clear call, values can overlap the other calls; further: on the % scale 0 is the no-effect control and ±100 the full control effect
Target sequence (P35462 whole entry, looked up): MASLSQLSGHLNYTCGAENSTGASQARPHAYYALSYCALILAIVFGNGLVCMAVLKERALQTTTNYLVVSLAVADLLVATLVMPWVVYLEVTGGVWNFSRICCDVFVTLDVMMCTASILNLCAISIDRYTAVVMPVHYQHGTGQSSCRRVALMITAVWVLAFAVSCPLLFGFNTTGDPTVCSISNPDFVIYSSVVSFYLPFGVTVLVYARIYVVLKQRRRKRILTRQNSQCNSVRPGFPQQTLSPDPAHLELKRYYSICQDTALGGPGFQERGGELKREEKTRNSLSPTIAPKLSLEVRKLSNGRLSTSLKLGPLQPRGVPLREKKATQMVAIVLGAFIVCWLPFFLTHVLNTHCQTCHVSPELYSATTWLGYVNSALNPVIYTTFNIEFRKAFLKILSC
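Cells expressing the human receptor were seeded at 1500 cells/well, incubated overnight at 37 degrees C in 5% CO2, then exposed to library compounds with dopamine controls for 90 minutes at 37 degrees C before luminescent detection.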
GRP78 ERSR act – inducers of ER stress response in human glioma cells; U87-MG GRP78 promoter luciferase reporter, 16 h; Potency, µM, without a hit: top-dose activation, most hits filed as activators; 420,000 tested, 0.02% active; further: potency means the concentration at half of the fitted maximal effect; series mostly up to about 76 µM; % of control where 0% means no effect; nearly all actives have a fitted effect of over 35% in size
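Stably transfected U87-MG human glioma cells carrying a GRP78-based luminescent sensor were seeded at 1000 cells/well, pin-dosed with compounds and incubated 16 h. Luciferase reagent was then added, and end-point luminescence was read after 10 min at room temperature.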
Nrf2 activator – Nrf2 pathway activation. AREc32 ARE-luciferase reporter (MCF7-derived line), luminescence, 24 h. Potency, µM (highest dose often 46.1 µM), without a hit: at the top dose activation, most hits filed as activators. 410,000 tested, 0.31% active; further: potency means the concentration at half of the fitted maximal effect; % of control where 0% means no effect; nearly all actives have a fitted effect of over 65% in size
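AREc32 cells carrying an ARE-driven firefly luciferase, 1000 cells/well in OPTI-MEM with 5% FBS, dosed after overnight attachment and incubated 24 hr at 37 deg C. Steady-Glo luminescence read after 30 min at RT.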
D3 ag – activates the human D3 dopamine receptor | P35462 | D3R DiscoveRx beta-arrestin cells, luminescence, 90 min | max activation, % | 410,000 tested, 0.58% active; in the data active means max activation above about 30%; further: 0% is about no effect
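Agonist mode: compounds and dopamine controls were applied to plated cells for 90 min at 37 degrees C after an overnight attachment at 1500 cells/well. Luminescent read-out followed 30 - 60 minutes at room temperature with DiscoveRx detection reagent.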
* = called active by the depositor; ? = inconclusive; / = no result given. Unless noted, the call rests on the fitted dose curve; in most records, active means well fitted curve in the direction sought with a large enough effect; inconclusive means small, poorly fitted or top-dose-only effect, or another doubt; inactive means no such curve, though single readings can be large; an effect the other way counts as inactive or inconclusive.

SMILES | D3 antag | GRP78 ERSR act | Nrf2 activator | D3 ag
CCCCCCCCN1[C@@H](CC(=O)OC)c2cc(F)ccc2S1(=O)=O | 16 | -1% | 14% | 2
CCOC(=O)c1nnc2cc(-c3ccccc3)nn2c1C | -74* | 7% | ? | 8
CCOc1ccc(N/C(SC)=C(/C#N)C(N)=O)cc1 | -53* | 6% | 2% | 1
COc1ccc(OCC(=O)N2CCN(C(=O)c3ccc(OC)c(OC)c3)CC2)cc1 | / | 0% | 0% | 6
CC(CSC(=O)c1ccccc1)C(=O)N1CC(Sc2ccccc2)CC1C(=O)O (configuration not stated) | / | -3% | / | /
COc1ccc(/C=C\C(=O)CC(O)(c2ccccc2)C(F)(F)F)cc1 (configuration not stated) | -70* | -2% | ? | -12
O=C(NCc1ccccn1)c1ccc(Cn2cc(Br)cn2)o1 | 21 | -5% | 0% | -1
O=C(Nc1c(-c2ccc3c(c2)OCO3)[nH][nH]c1=O)c1ccc2c(c1)OCO2 | -78* | -2% | 0% | -8
Cc1cc(C)c(S(=O)(=O)N/N=C/c2ccc3c(c2)OCO3)c(C)c1 | -71* | -5% | -1% | 6
CCOC(=O)COc1ccccc1/C=C\[N+](=O)[O-] | -103* | -13% | ? | -12
Cc1ccc2cccc(NC(=S)NC(=O)c3ccccc3)c2n1 | 2 | 6% | 4µM* | -3
CCOC(=O)c1[nH]c(C)c(CCC(=O)NCc2ccc(OCC)cc2)c1C | / | 0% | 1% | -6
O=C(CCN1CCN(C(=O)c2ccco2)CC1)Nc1ccc(F)cc1 | 15 | -2% | -1% | 4
COc1ccc(/C=C/C(=O)NC(=S)NNC(=O)Cc2cccs2)cc1OC | -72* | -2% | 2% | 1
Cc1ccccc1N1CCN(CCC(=O)Nc2ccc(F)cc2)CC1 | -84* | -7% | 0% | 10
Cc1c(C(=O)N2CCCC2)sc2ncnc(NCCN(C)C)c12 | / | -9% | / | /
O=c1c2ccccc2[nH]c(=S)n1Cc1cccnc1 | -20 | -2% | -1% | -1
O=C(/C=C/Nc1ccc(F)cc1F)c1cccs1 | -9 | -12% | ? | -4
CCc1ccccc1OCc1nc2ccc(S(=O)(=O)N3CCOCC3)cc2[nH]1 | -56* | 0% | 2% | -2
CC(=O)OCCCNc1cc(Sc2ccc(C)cc2)c2nonc2c1[N+](=O)[O-] | -73* | 0% | 13% | -35
COCCN(C(=O)c1ccco1)c1nc(-c2ccccc2)cs1 | 2 | -5% | 10µM* | 2
CCS(=O)(=O)CCSc1nc2ccccc2o1 | -11 | -2% | 0% | -2
CCC1(C)NC(c2ccc3c(c2)OCO3)=CC(c2ccccc2O)N1 (configuration not stated) | / | 1% | / | /
COc1ccccc1N1CCN(C(c2ccc(N(C)C)cc2)c2nnnn2CCc2ccccc2)CC1 (configuration not stated) | -51* | -2% | 0% | 1
Cc1oc(-c2cccs2)nc1CN1CCC(c2ccccc2)CC1 | -91* | -1% | 1% | -27
SMILES | D3 antag | GRP78 ERSR act | Nrf2 activator | D3 ag
O=C(c1ccccc1)C(CN1CCCCC1)c1ccccc1 (configuration not stated) | -77* | -13% | ? | -32
Cc1ccccc1N1C(=O)[C@@H]2Cc3ccccc3CN2C1=O | ? | -3% | -1% | -2
Oc1cc(-c2nc3ccccc3s2)cc2c1OCCN(Cc1cccn1-c1ccc(Cl)cn1)C2 | / | -3% | / | /
CCOc1ccc(C(=O)CCC(=O)NNC(=O)CCN2CCN(c3ccccc3)CC2)cc1 | -63* | -4% | 2% | -4
O=C1CC(N2CCN(Cc3ccccc3)CC2)C(=O)N1 (configuration not stated) | 9 | 1% | 0% | 0
CCOC(=O)C(=Cc1ccc(-n2ccnc2)cc1)C(=O)OCC | -56* | -15% | ? | -2
Cc1[nH]nc2c1C(c1ccoc1)C(C#N)=C(N)O2 (configuration not stated) | 24 | -5% | 0% | -3
COc1cc(OC)c(NC(=O)CC(c2cccs2)N2Cc3ccccc3C2=O)cc1Cl (configuration not stated) | / | -5% | -2% | -11
Cn1c2ccccc2c2cnn(CC(=O)NCCCN3CCN(c4ccccc4F)CC3)c(=O)c21 | -90* | 0% | 4% | 11
CNc1c(Br)cc(C=O)cc1Br | / | -2% | / | /
Cc1cc(C)cc(N2CC(c3nc4ccccc4n3C)CC2=O)c1 (configuration not stated) | -54* | -3% | -2% | -6
Cc1cccc2c1cnn2C(=O)CCC(=O)N1CCC(C)CC1 | -57* | -2% | 0% | 1
O=C1N/C(=N/NC(=O)c2cccc3ccccc23)S/C1=C\c1ccccc1OCc1ccccc1 | -59* | -8% | -1% | 6
